High-throughput results as filed in PubChem BioAssay.
Fam108B inh: Fam108B inhibition, counter-screen for RBBP9 inhibitors; inhibition, % at 9.51 µM; AID 1947; recombinant Fam108B, FP-Rh probe fluorescence polarization; hit rate 0.33% among 300,000;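 active = inhibition above the screen mean inhibition plus 3 SD, computed separately per campaign, cut at about 18% in these data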;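 also: inhibitors lower polarization as less probe binds the enzyme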
GSTO1 inh: blocks human GSTO1 in RBBP9 counter-screen. recombinant GSTO1, activity-based probe fluorescence polarization. hit rate 1.1% among 300,000. inhibition, % at 5.96 µM;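 active = inhibition above the campaign mean inhibition plus 3 SD, cut at about 35% in these data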;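 also: 0% = GSTO1-1 with DMSO and 100% = wells lacking GSTO1-1 enzyme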
LYPLA2 inh: LYPLA2 (human) inhibition in PME1 counter-screen | O95372 | AID 2177 | hit rate 0.38% among 320,000 | inhibition, % at 5.9 µM | recombinant LYPLA2, FP-Rh probe fluorescence polarization;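 active = inhibition above the screen-wide mean plus 3 SD, limit set per campaign, cut at about 26% in these data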;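 also: 0% = LYPLA2 with DMSO and 100% = wells lacking LYPLA2 enzyme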
PME-1 primary: PME-1 (human) inhibition; Q9Y570; recombinant PME-1, FP-Rh probe fluorescence polarization; inhibition, % at 5.9 µM; hit rate 0.53% among 320,000; AID 2130;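 active = inhibition above the campaign mean of all compounds plus 3 SD, cut at about 26% in these data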;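 also: competitive labeling of PME-1 active site by serine hydrolase directed probe; 0% = PME-1 with DMSO and 100% = wells lacking PME-1 enzyme; inhibitors block probe labeling so polarization falls and inhibition rises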
PAD4 FP inh: blocks human protein arginine deiminase 4; Q9UM07; recombinant PAD4, RCA probe fluorescence polarization; inhibition, % at 6.36 µM; hit rate 0.41% among 330,000;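 active = percent inhibition above a cutoff equal to the mean of all tested compounds plus 3 SD, cut at about 15% in these data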;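 also: 0% = PAD4 with RCA probe and DMSO and 100% = probe without PAD4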
Target sequence (Q9UM07 whole entry, looked up): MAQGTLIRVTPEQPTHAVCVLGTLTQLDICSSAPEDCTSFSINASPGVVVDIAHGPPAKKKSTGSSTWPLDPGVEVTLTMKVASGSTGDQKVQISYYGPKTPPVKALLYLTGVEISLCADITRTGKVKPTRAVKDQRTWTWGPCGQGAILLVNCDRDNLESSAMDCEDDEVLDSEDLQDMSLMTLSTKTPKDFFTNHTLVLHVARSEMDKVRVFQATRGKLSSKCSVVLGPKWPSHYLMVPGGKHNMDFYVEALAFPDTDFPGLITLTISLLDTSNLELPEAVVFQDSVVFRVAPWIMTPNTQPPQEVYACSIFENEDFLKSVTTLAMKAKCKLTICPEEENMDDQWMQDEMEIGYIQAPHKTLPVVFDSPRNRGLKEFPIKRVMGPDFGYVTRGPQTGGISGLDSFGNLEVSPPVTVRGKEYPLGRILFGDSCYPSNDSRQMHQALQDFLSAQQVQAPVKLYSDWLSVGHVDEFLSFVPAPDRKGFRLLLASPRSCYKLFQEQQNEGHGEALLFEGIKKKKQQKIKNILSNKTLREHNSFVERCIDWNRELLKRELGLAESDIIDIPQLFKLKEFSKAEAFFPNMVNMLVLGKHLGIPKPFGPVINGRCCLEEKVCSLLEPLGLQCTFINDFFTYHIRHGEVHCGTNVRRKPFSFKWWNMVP
LYPLA1 inh: blocks human lysophospholipase 1, a PME1 counter-screen; hit rate 0.16% among 320,000; inhibition, % at 5.9 µM; AID 2174; recombinant LYPLA1, FP-Rh probe fluorescence polarization;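 active = inhibition above the mean of all tested compounds plus 3 SD, set per campaign, cut at about 14% in these data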;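 also: inhibitors block serine hydrolase probe labeling of LYPLA1 so polarization falls; 0% = enzyme with DMSO and 100% = wells lacking LYPLA1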
LYPLA1 confirm: LYPLA1 (human) inhibition, confirmation counter-screen; shares compounds with LYPLA1 inh; recombinant LYPLA1, FP-Rh probe fluorescence polarization; inhibition, % at 5.9 µM; hit rate 69% among 480; AID 2233;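 active = mean inhibition across replicates above the hit cutoff set in the primary screen, cut at about 15% in these data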;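 also: loss of FP-Rh probe labeling of LYPLA1 seen as lower polarization; 0% = LYPLA1 with DMSO and 100% = wells lacking LYPLA1 enzyme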
* marks the source's active call; other numbers are inactive results; . = not tested or not shown. In the library only some 1.8% were active in any assay of this set; here they are far more common.

SMILES	Fam108B inh	GSTO1 inh	LYPLA2 inh	PME-1 primary	PAD4 FP inh	LYPLA1 inh	LYPLA1 confirm
CC1=NN(c2nc(-c3ccc(C)cc3)cs2)C(=O)C1N=Nc1cccc(O)c1 (stereo unspecified)	17.0	14.1	-7.5	10.0	-9.0	-9.0	.
COC(=O)c1ccc(Oc2ccc(S(=O)(=O)N3CCCCC3)cc2N)cc1	-0.9	-5.2	16.9	3.0	1.8	26.2*	46.7*
N#Cc1c(NC(=O)CN2CCN(C(=O)c3ccco3)CC2)sc2c1CCCCC2	0.4	2.4	17.6	2.4	-0.1	50.9*	55.8*
NC(=O)C1CCN(c2ncnc3c2c(-c2ccccc2)cn3-c2ccccc2)CC1	-2.3	-0.8	17.5	4.9	6.6	17.2*	19.5*
CCOC(=O)C1=CNS(=O)(=O)NC1c1ccc(C)cc1 (stereo unspecified)	.	.	.	.	-5.2	.	.
CC(=O)Oc1ccc(-c2cc3ccccc3oc2=O)cc1	3.0	2.0	5.0	1.1	0.4	0.8	.
CCOC(=O)C1CCCCN1S(=O)(=O)c1ccc2c(c1)CC(C)N2C(=O)C1CCC1 (stereo unspecified)	4.7	7.6	11.7	2.6	-3.4	15.3*	8.9
O=C(c1ccc2c(=O)n3c(nc2c1)CCCCC3)N1CCN(C(c2ccccc2)c2ccccc2)CC1	-4.6	-2.5	0.8	-7.1	-2.4	1.5	.
O=C(Oc1ccc2c3c(c(=O)oc2c1)CCC3)c1ccco1	1.5	2.7	-4.0	3.4	1.7	-5.8	.
O=C(CNc1ccc2ccccc2c1)N/N=C/c1ccncc1	-0.2	0.9	-1.2	9.3	-3.5	1.2	.
COc1ccc(N2CCN(C(=O)CCNS(=O)(=O)c3cccs3)CC2)cc1	-5.9	-11.8	10.0	-0.1	2.5	0.9	.
O=C(CCCCCN1C(=O)c2ccccc2C1=O)Oc1ccc2c3c(c(=O)oc2c1)CCC3	0.1	-3.8	20.0	6.3	-5.8	32.4*	50.9*
CC(NC(=O)c1ccco1)C(=O)N1CCN(c2cccc(C(F)(F)F)c2)CC1 (stereo unspecified)	.	.	17.1	10.7	-5.6	33.7*	44.9*
COc1ccc([N+](=O)[O-])cc1N(CC(=O)N1CCN(Cc2ccccc2)CC1)S(C)(=O)=O	-4.0	5.5	-4.5	-3.5	-0.3	-2.9	.
Cc1cc(C)cc(N(C(=O)c2ccccn2)C(C(=O)NC2CCCCC2)c2cccs2)c1 (stereo unspecified)	0.0	12.3	-4.0	-7.3	-0.6	16.8*	2.5
Fc1ccc(/C=N/Nc2nn[nH]n2)cc1	0.4	5.7	-0.1	3.7	1.2	0.9	.
CCC(=O)Oc1ccc2c(=O)c(-c3ccc4ccccc4n3)c(CC)oc2c1C	6.2	9.2	0.7	-0.8	-0.4	-1.1	.
O=C(NC1CC1)c1c[nH]c2ccc(S(=O)(=O)Nc3cccc(C(F)(F)F)c3)cc2c1=O	-1.8	-3.8	-7.6	-1.1	-0.8	14.3*	5.9
O=C(O)/C=C\C(=O)Nc1ccccc1C(=O)N1CCN(c2ccc(Cl)cc2)CC1	-2.4	-6.7	10.8	-0.5	3.6	5.5	.
CC(C)NS(=O)(=O)c1ccc(NC(=O)C(C)OC(=O)CCC2CCCC2)cc1 (stereo unspecified)	.	.	0.9	6.2	0.8	-3.8	.
Cc1ccc(S(=O)(=O)c2nnn3c2nc(N2CCOCC2)c2ccccc23)cc1C	-1.4	-9.2	-5.4	5.3	0.8	-2.3	.
COC/C=C/C1=CC2=CC(=O)C(C)(OC(=O)c3cnc4ccccc4n3)C(=O)C2=CO1 (stereo unspecified)	14.8	56.4*	9.0	14.7	49.8*	21.9*	-1.8
CSC(=NC#N)N1CCN(c2ccc([N+](=O)[O-])cc2)CC1	3.3	3.0	14.0	1.0	-2.7	19.2*	24.2*
Cc1cccc(N2CCN(C(=O)c3ccc(NS(=O)(=O)c4c(C)noc4C)cc3)CC2)c1C	-3.1	0.4	1.6	-6.0	3.0	-0.6	.
CNc1oc(-c2cccc3ccccc23)nc1C#N	6.2	0.9	7.0	5.9	0.7	17.0*	5.5
O=C(CCNc1ccc(Cc2ccncc2)cc1)c1cccc([N+](=O)[O-])c1	7.3	5.9	20.4	10.5	-3.2	18.3*	35.6*
